These results are taken from PubChem BioAssay (NCATS).

SMILES strings stand for the structures. Records with an inconclusive call do not appear. Active and inactive are the calls of the source. Calls follow the shape of the dose curve; as a rule, active = well fitted inhibition curve with a large enough effect; inconclusive = small, poorly fitted or top-dose-only effect; inactive = flat fitted curve, though single readings scatter.

The subject of this test is NIH3T3. In words: qHTS assay to identify novel small-molecules to repurpose for Merkel cell carcinoma treatment (AID 1296009). Also: nearly all actives have a fitted effect of over 60% in size. The settings on record: MCC and control cell lines, CellTiter-Glo viability, 72 h; at 44.8 µM (top of the series) unless noted. The source says:
MCC is a rare and aggressive neuroendocrine skin cancer with limited treatment options. Approximately 80% of MCCs have the Merkel cell polyomavirus (MCPyV) DNA integrated into the host genome (virus-positive: VP-MCC) and viral oncogenes drive oncogenesis. The remaining MCCs are virus-negative (VN-MCC) and are caused by UV mutagenesis. To identify novel treatments for VP-MCC and/or VN-MCC we screened three VP-MCC cell lines (WAGA, MKL-1, MKL-2), three VN-MCC cell lines (MCC-13, MCC-26, UISO), and four immortalized, non-transformed control cell lines (HaCaT, HEK293T, CRL7250, NIH-3T3) against ~2,400 compounds in the NCGC Pharmaceutical Collection (NPC) and ~1,900 compounds in the Mechanism Interrogation PlatE (MiPE). Using cell viability as a readout (CellTiter-Glo assay) we found both overlapping and distinct drugs that can be repurposed for the treatment of VP-MCC and VN-MCC.
A high-throughput screen was conducted in 1536-well white flat bottom plates (Corning) on a Kalypsys robotic system. Cell lines WAGA, MKL-1, MKL-2, MCC-13, MCC-26, UISO, HaCaT, HEK293T, CRL7250, and NIH-3T3 were screened against 2 small molecule annotated drug libraries NPC and MIPE in dose response (8 and 11 pt. respectively) measuring cell viability after 72 hours of incubation. […] A 1,536 pintool (Kalypsys) was used to transfer 23 nL of compound in DMSO to the 1,536-well assay plates. After 72 hr incubation at 37 degree celsius, 2.5 uL of CellTiter-Glo (Promega) was dispensed into each well using a BiorapTR. Plates were incubated at room temperature for 10 min, transferred to a ViewLux (PerkinElmer) and the luminescence was recorded using an exposure time of 2 seconds. Relative luminescence units (RLUs) were normalized to in-plate controls (no cells as a positive (cytotoxicity) control, DMSO as negative control) and the normalized data was processed using NCATS in-house software.
(In general: In qHTS, concentration-response curves come from the screen itself.)
With `CO[C@@H]1[C@H](O)[C@@H](O[C@@H]2C[C@H]3CC[C@@H]4C(CC[C@]5(C)[C@@H](C6=CC(=O)OC6)CC[C@]45O)[C@@]3(C)[C@H](O)C2)O[C@H](C)[C@@H]1O[C@@H]1O[C@H](CO)[C@@H](O)[C@H](O)[C@H]1O` (stereo not given in full), the outcome was “inactive [at 17.4 µM]”.
Next, `CN1[C@@H]2CC[C@H]1CC(OC(=O)C1C=Nc3ccccc31)C2` (stereo not given in full): “inactive”; `CC(C)(C)c1cc(C(C)(C)C)c2c(c1)C(O)(C(F)(F)F)C(=O)O2` (stereo not given): “inactive”.
As for `COc1cc(C(=O)O[C@H]2[C@@H]3C=CO[C@@H](O[C@@H]4O[C@H](CO)[C@@H](O)[C@H](O)[C@H]4O)[C@@H]3[C@@]3(CO)O[C@@H]23)ccc1O`, the outcome is “inactive [at 17.4 µM]”.
On to `CC1=C2C[C@H]3[C@@H](CC=C4C[C@@H](O)CC[C@@]43C)[C@@H]2CC[C@]12O[C@@H]1C[C@H](C)CN[C@H]1[C@H]2C`, for which the compound was classed as inactive.
As for `CC(=O)OC1CC(O)C(C)(C)C2CC(OC(C)=O)C3(C)C(CCC4(C)C(c5ccoc5)C(=O)C5OC543)C12C` (stereo not given), the outcome was “inactive [at 17.4 µM]”.
For the compound `CC(C)[C@@H](CN1CC[C@@](C)(c2cccc(O)c2)[C@@H](C)C1)NC(=O)[C@H]1Cc2ccc(O)cc2CN1`, the outcome was inactive.
On to `Oc1ccc2c3c1O[C@H]1[C@H](N(CCCl)CCCl)CC[C@@]4(O)[C@@H](C2)N(CC2CC2)CC[C@]314`, for which the outcome is “inactive [at 9.27 µM]”.
Turning to `CCCN1CCO[C@H]2c3cc(O)ccc3OC[C@@H]21`, the compound was classed as inactive.
Next, `COC1CC(=O)C23C(=O)NC(CC(C)C)C2C(C)=C(C)C(OO)C3/C=C(\C)CCC(O)C1O` (stereo not given): “inactive [at 17.4 µM]”; `C[C@@H]1C(=O)O[C@H]2[C@H](O)[C@@]34[C@@H]5OC(=O)[C@@]3(O[C@@H]3OC(=O)[C@@H](O)[C@@]34[C@H](C(C)(C)C)[C@H]5O)[C@@]12O`: “inactive [at 17.4 µM]”; `Cc1c(Cl)cccc1S(=O)(=O)Nc1nc(CC(=O)N2CCN(C)CC2)cs1`: “inactive”.
As for `N#CC(OC1OC(COC2OC(CO)C(O)C(O)C2O)C(O)C(O)C1O)c1ccccc1` (stereo not given), the outcome is “inactive [at 17.4 µM]”.
Under `COC1C(O)C(C)OC(OC2C(CO)O[C@@H](O[C@@H]3CC4CCC5C(CC[C@]6(C)[C@@H](C7=CC(=O)OC7)CC[C@]56O)[C@@]4(C)[C@H](O)C3)C(O)C2O)C1O` (stereo not given in full) stands “inactive [at 17.4 µM]”; under `Cc1cn(C[C@H](N)C(=O)O)c(=O)n(Cc2cc(-c3ccccc3)sc2C(=O)O)c1=O`, “inactive”; under `CC1=CC2/C=C(\C)CCC(O)C3OC(C)(C)OC3CC(=O)OC23C(=O)NC(CC(C)C)C3C1C` (stereo not given), “inactive [at 17.4 µM]”.
Turning to `COC(=O)C12C(=O)C(C)(O)C(=O)C1(C)C(C)=CC1C34CCC(OC3=O)C(C)(CO)C4CCC12C` (stereo not given), the outcome is “inactive [at 17.4 µM]”.
For the compound `Cc1cccc(NC(=O)N[C@@H]2N=C(c3ccccc3)c3ccccc3N(C)C2=O)c1`, the compound was called inactive.
On to `CCN1C[C@]2(COC)[C@H](O)C[C@H](OC)[C@]34[C@@H]5C[C@]6(O)[C@H](OC(=O)c7ccccc7)[C@@H]5[C@@](O)([C@H]([C@H](OC)[C@H]23)[C@@H]14)[C@@H](O)[C@@H]6OC`, for which the compound was called inactive.
In the case of `CN1[C@H]2C[C@H](OC(=O)[C@H](CO)c3ccccc3)C[C@@H]1[C@@H](O)C2`, the outcome was inactive.
For the compound `COC1CC(OC2CCC3(C)C(CCC4C3CCC3(C)C(C5=CC(=O)OC5)C(OC(C)=O)CC43O)C2)OC(C)C1OC1OC(CO)C(O)C(O)C1O` (stereo not given), the outcome is “inactive [at 17.4 µM]”.
Next, `CC1=C2C(=O)C3[C@@H](CC=C4C[C@@H](O)CC[C@@]43C)[C@@H]2CC[C@]12O[C@@H]1C[C@H](C)CN[C@H]1[C@H]2C` (stereo not given in full): “inactive [at 17.4 µM]”; `CCc1[nH]c2ccc(OC)cc2c1CCN(C)C`: “inactive”.
Consider `COC1C(O)C(OC2CCC3(C=O)C(CCC4C3CCC3(C)C(C5=CC(=O)OC5)CCC43O)C2)OC(C)C1OC1OC(CO)C(O)C(O)C1O` (stereo not given), for which the outcome was “inactive [at 17.4 µM]”.
As to `C[C@@](O)(COc1ccc(C#N)cc1)C(=O)Nc1ccc(C#N)c(C(F)(F)F)c1`, the compound was classed as inactive.
Consider `CO[C@H]1[C@H](O)[C@H](O[C@H]2CC[C@]3(C)C4CC[C@]5(C)[C@H](C6=CC(=O)OC6)CC[C@]5(O)C4CC[C@@H]3C2)O[C@@H](C)[C@@H]1O` (stereo not given in full), for which the outcome was “inactive [at 17.4 µM]”.
Consider `CC[C@H]1CN2CC[C@H]1C[C@@H]2[C@@H](O)c1ccnc2ccc(OC)cc12`, for which the compound was called inactive.
With `C[C@H]1O[C@@H](O[C@H]2C[C@@H](O)[C@]3(CO)C4C(CC[C@]3(O)C2)[C@@]2(O)CC[C@H](C3=CC(=O)OC3)[C@@]2(C)C[C@H]4O)[C@@H](O)[C@@H](O)[C@H]1O` (stereo not given in full), the outcome was “inactive [at 17.4 µM]”.
Consider `C[C@H]1C(=O)O[C@H]2[C@H](O)[C@]34C5OC(=O)[C@]3(O[C@@H]3OC(=O)[C@H](O)C34[C@H](C(C)(C)C)[C@H]5O)C12O` (stereo not given in full), for which the outcome was “inactive [at 17.4 µM]”.
As to `CC(=O)OC12C(O)C(C)C3(O)C4C=C(C)C(=O)C4CC(CO)=CC3C1C2(C)C` (stereo not given), the outcome is “inactive [at 17.4 µM]”.
For the compound `CN1CCCC1CCOC(c1cc2nccc(C(=O)O)c2[nH]1)c1ccccc1Cl` (stereo not given), the compound was called inactive.
As to `CN(C)CCc1c[nH]c2ccc(CN3CCN(C)S3(=O)=O)cc12`, the call was inactive.
Under `CC(C)C1(OO)C=C2C(=O)CC3C(C)(C(=O)O)CCCC3(C)C2CC1` (stereo not given) stands “inactive”; under `CC12CCC3C(CCC4(O)CC(O)CCC34C=O)C1(O)CCC2C1=CC(=O)OC1` (stereo not given), “inactive”.
Under `COC1CC(O[C@H]2CC[C@]3(C=O)C4CC[C@]5(C)[C@@H](C6=CC(=O)OC6)CC[C@]5(O)[C@@H]4CC[C@]3(O)C2)OC(C)C1O[C@@H]1O[C@H](CO)[C@@H](O)[C@H](O)[C@H]1O` (stereo not given in full) stands “inactive [at 17.4 µM]”; under `C[C@]12CC[C@@H](O)C[C@H]1CC[C@@H]1[C@@H]2CC[C@]2(C)C(=O)CC[C@@H]12`, “inactive”.
On to `C/C=C(\C)C(=O)O[C@H]1[C@H](OC(C)=O)[C@]2(CO)[C@H](O)[C@H](O)[C@]3(C)C(=CCC4[C@@]5(C)CC[C@H](O[C@@H]6O[C@H](C(=O)O)[C@@H](O)[C@H](O[C@@H]7OC[C@H](O)[C@H](O[C@@H]8OC[C@H](O)[C@H](O)[C@H]8O)[C@H]7O)[C@H]6O[C@@H]6O[C@H](CO)[C@@H](O)[C@H](O)[C@H]6O)C(C)(C)C5CC[C@]43C)[C@@H]2CC1(C)C` (stereo not given in full), for which the outcome was “inactive [at 9.27 µM]”.
Under `COC1CC(O[C@H]2CC[C@@]3(C)C(=CCC4C3C(O)[C@@H](O)[C@]3(C)[C@@H](C(C)=O)CC[C@]43O)C2)OC(C)C1OC1CC(OC)C(OC2OC(C)C(O)C(O)C2O)C(C)O1` (stereo not given in full) stands “inactive [at 9.27 µM]”; under `CCC1NC(=O)C2C(Cl)C(Cl)CN2C(=O)C(C(C)O)NC(=O)CC(c2ccccc2)NC(=O)C(CO)NC1=O` (stereo not given), “inactive [at 17.4 µM]”.
In the case of `COC1CC(OC2CCC3(C)C(=CCC4C3CCC3(C)C(C(C)OC5OC(COC6OC(CO)C(O)C(O)C6O)C(O)C(O)C5O)CCC43O)C2)OC(C)C1OC1OC(C)C(O)C(OC)C1O` (stereo not given), the outcome was “inactive [at 9.27 µM]”.
